Source: PubChem (several laboratories)
Shown are actives, neighbours in structure and some others; about 1.8% of the full set was active somewhere.
UHRF1 binding: UHRF1 methyl-DNA binding inhibition. Q96T88. UHRF1 binding to methylated oligo, TR-FRET. inhibition, % at 4.4 µM. hit rate 0.75% among 370,000. AID 687016;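 also: UHRF1 SRA domain binding a hemimethylated CpG hairpin DNA probe; 0% = median of test compound wells and 100% = reference inhibitor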
MBD2 inh: MBD2-methylated oligo binding inhibition; Q9UBB5; TR-FRET, MBD2 binding to methylated oligonucleotide; inhibition, % at 4.4 µM; hit rate 0.31% among 370,000; AID 686964; in the data active = inhibition above about 13%
Target sequence (Q9UBB5 whole entry, looked up): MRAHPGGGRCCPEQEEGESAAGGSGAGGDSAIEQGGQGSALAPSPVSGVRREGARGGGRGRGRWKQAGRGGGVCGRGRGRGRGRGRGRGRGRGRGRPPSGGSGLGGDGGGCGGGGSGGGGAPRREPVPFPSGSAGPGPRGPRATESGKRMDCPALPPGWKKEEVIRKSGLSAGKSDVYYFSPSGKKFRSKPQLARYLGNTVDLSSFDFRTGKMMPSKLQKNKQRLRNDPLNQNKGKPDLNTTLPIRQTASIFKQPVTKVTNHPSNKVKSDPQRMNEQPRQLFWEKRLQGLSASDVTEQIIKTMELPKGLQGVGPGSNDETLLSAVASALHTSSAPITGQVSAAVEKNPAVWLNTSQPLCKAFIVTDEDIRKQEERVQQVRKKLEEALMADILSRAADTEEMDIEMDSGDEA
Neddylation inh: blocks human cullin neddylation. P61081+Q13564. TR-FRET cullin neddylation, biochemical. calls only at 25 µM. hit rate 0.58% among 360,000. AID 651699; in the data active = inhibition above about 36%
UBC13 inh: human UBC13 polyubiquitination inhibition. P61088. UBC13 polyubiquitin chain formation, TR-FRET. inhibition, % at 20 µM. hit rate 0.47% among 330,000; in the data active = inhibition above about 45%, passing the limit was not always enough
Target sequence (P61088 whole entry, looked up): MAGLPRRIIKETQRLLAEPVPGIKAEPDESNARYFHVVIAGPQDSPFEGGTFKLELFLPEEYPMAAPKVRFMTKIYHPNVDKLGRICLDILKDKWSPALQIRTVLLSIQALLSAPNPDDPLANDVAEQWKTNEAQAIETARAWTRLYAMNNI
UHRF1 DNA bind: UHRF1 methyl-oligo binding inhibition as MBD2 counter-screen | UHRF1 binding to methylated oligonucleotide, TR-FRET | hit rate 25% among 1,000 | inhibition, % at 4.4 µM | AID 720530 | shares compounds with MBD2 inh;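 also: UHRF1 SRA domain binding a labeled hemimethylated CpG hairpin DNA; 0% = vehicle only and 100% = reference inhibitor with vehicle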
MBD2 confirm: MBD2-DBD methyl-DNA binding inhibition, TR-FRET confirmation; shares compounds with MBD2 inh; TR-FRET MBD2-DBD binding to methylated oligonucleotide; inhibition, % at 4.4 µM; hit rate 26% among 1,000; AID 720531; in the data active = inhibition above about 14%
An asterisk follows results filed as active; i = inactive; x = no result given; + = active, no number. Rule as the data show it, unless noted: active = inhibition above about 21%; inactive = the rest.

SMILES | UHRF1 binding | MBD2 inh | Neddylation inh | UBC13 inh | UHRF1 DNA bind | MBD2 confirm
COCC(=O)N1CCC(Oc2ccc(C(=O)N3C[C@H]4CC[C@H]3C4)cc2)CC1 | 1.8 | -0.4 | i | 4.7 | x | x
CNC(=O)c1c(NC(=O)c2nc3ccccc3s2)sc2c1CCC2 | x | x | i | -33.3 | x | x
O=C(O)CCN1C(=O)c2ccc(Oc3ccc4c(c3)C(=O)N(CCC(=O)O)C4=O)cc2C1=O | 2.9 | 5.2 | i | 4.2 | x | x
Cc1ccc(C(=O)NC2CCS(=O)(=O)C2)cc1S(=O)(=O)N1CCCC1 (centres undefined) | 1.3 | 17.0* | i | 5.5 | 6.0 | 1.5
CCCC(=O)N1CCCC1(C)C(=O)Nc1ccc(-n2cccc2)cc1 (centres undefined) | 3.2 | 3.9 | i | x | x | x
O=C(COc1cccnc1[N+](=O)[O-])NCc1ccc2c(c1)OCO2 | -2.6 | 0.2 | i | -21.2 | x | x
O=c1c2[nH]c3ccc(F)cc3c2ncn1CCN1CCN(Cc2ccccc2)CC1 | 1.3 | 6.6 | i | 6.4 | x | x
COC(=O)c1nnn(-c2nonc2N)c1CN1CCCC1 | 2.2 | 31.1* | i | 3.0 | 3.1 | 3.3
Cc1ccc(C)c(NC(=O)CN(C)C(=O)c2cccc(-n3cccc3)c2)c1 | 36.3* | 21.5* | i | -6.7 | 43.0* | 32.7*
C=CCN1[C@H](C#N)[C@@H](c2ccc(C#Cc3ccccc3OC)cc2)[C@H]1CO | 17.0 | 13.6* | x | x | 9.2 | 8.3
COc1ccc(N=Cc2ccc[nH]2)cc1 | 0.5 | 22.4* | i | -7.5 | 7.3 | 1.7
CSc1nsc(SC)c1C(=O)Nc1ccc(C(C)(C)C)cc1 | 1.5 | 0.6 | i | 0.0 | x | x
OC[C@@H](O)C(O)[C@@H](O)CO (some centres undefined) | 12.9 | 22.3* | i | x | 6.0 | 3.2
O=[N+]([O-])c1cccc(I)c1 | 88.1* | 59.2* | x | x | 1.0 | 5.9
NN1C(=O)/C(=C\c2ccco2)SC1=S | 63.3* | 17.4* | i | -20.9 | 3.1 | 0.4
Cc1ccsc1/C=C(/C#N)C(=O)NCc1ccccc1 | -1.8 | -2.2 | i | 4.4 | x | x
COc1cc(C(=O)NC2CCN(C)CC2)ccc1Nc1ncc2c(n1)N(C1CCCCC1)CCC(=O)N2C | 36.6* | 24.5* | + | x | 30.2* | 27.6*
O=C1/C(=C/c2ccco2)SC(=S)N1c1cccnc1 | 98.3* | 104.6* | i | x | 69.5* | 31.9*
FC(F)Sc1nc2ccccc2[nH]1 | -0.2 | 40.2* | i | 4.2 | 9.0 | 5.9
CCCn1c(N)c(N2CCCCC2)c(=O)n(CC(=O)Nc2ccccc2C)c1=O | -1.3 | -5.4 | i | -1.0 | x | x
CCNC(=O)CN1C(=O)NC(CCc2ccccc2)C1=O (centres undefined) | -0.3 | 3.8 | i | 1.8 | x | x
O=C(NC1CCCCC1)c1ccc(COc2ccccc2)o1 | 0.2 | 0.0 | i | -2.9 | x | x
C=C(C)C(=O)Nc1cccc(C2=NOC3(C2)C[C@@H](C(N)=O)N(C(=O)CCCCC)C3)c1 (some centres undefined) | 89.7* | 44.1* | x | -54.5 | 100.3* | 82.3*
O=C(CNS(=O)(=O)c1cccc2nsnc12)NCCc1ccccc1 | 0.6 | -5.2 | i | -4.7 | x | x
O=C(NCc1ccncc1)C1CCC(=O)N(CCc2ccc(Cl)cc2)C1 (centres undefined) | 48.7* | 24.5* | i | -2.6 | 6.0 | 2.3
SMILES | UHRF1 binding | MBD2 inh | Neddylation inh | UBC13 inh | UHRF1 DNA bind | MBD2 confirm
CCOC(=O)CN1C(=O)S/C(=C/c2ccco2)C1=O | -4.7 | -3.4 | i | -9.8 | x | x
CC(=O)c1ccc(N2CCN(C(=O)C3CCCN(S(=O)(=O)c4c(C)[nH]c(=O)[nH]c4=O)C3)CC2)cc1 (centres undefined) | 1.9 | 1.5 | i | -10.5 | x | x
COc1cccc(-n2c(SCC(=O)NCCc3ccccc3)nnc2-c2ccoc2C)c1 | 28.2* | 17.4* | i | 1.8 | 3.0 | 4.1
CN1/C(=C/C(=O)CSc2ccccc2C(=O)O)C(C)(C)c2ccccc21 | -1.4 | -3.1 | i | 15.2 | x | x
C[C@@H]1CCC2[C@](C)(CO)[C@@H](O)CC[C@]2(C)[C@@]12CCC(CO)(CCO)O2 (some centres undefined) | 2.3 | 24.6* | i | 4.6 | 8.6 | 1.6
O=C(CN1CCOCC1)Nc1ccc(Br)cc1 | 1.3 | -8.1 | i | 6.6 | x | x
COc1ccc2nc(C)cc(Nc3ccc(N4CCN(C)CC4)cc3)c2c1 | 54.2* | 56.4* | i | 30.3 | 48.9* | 51.4*
Cc1ccccc1C(=O)NC1CCN(Cc2ccccc2)CC1 | -0.8 | 2.9 | i | 8.3 | x | x
Cc1ccc(-c2ccc(CCC(=O)O)n2Cc2ccco2)cc1 | -0.4 | 88.4* | i | -8.1 | 9.6 | 4.9
CC(C)NC(=O)C(=O)NCC(c1ccc2c(c1)OCO2)N1CCOCC1 (centres undefined) | 28.4* | 14.3* | i | -6.9 | 3.1 | 1.2
Cc1cc(SCc2ccccc2F)nc(=O)[nH]1 | 14.5 | 0.6 | i | 3.6 | x | x
CC1(C)CCCN(C(=O)c2coc(=O)c(Br)c2)C1 | 62.1* | 17.7* | i | x | 101.1* | 64.9*
CC(C)C(=O)Nc1cccc(C(=O)NCCc2ccc(S(N)(=O)=O)cc2)c1 | 1.7 | 6.3 | i | -4.6 | x | x
Cc1cc(NC(=O)Cc2cccs2)no1 | 28.9* | 15.8* | i | 7.8 | 24.9* | 18.8*
COc1ccc(CNC(=O)c2cc(-c3cc(C)cc(C)c3O)n[nH]2)cc1 | 4.0 | 1.8 | i | 7.1 | x | x
OCCN1CCN(C(=S)Nc2ccccc2)CC1 | 0.6 | -3.2 | i | -9.8 | x | x
Clc1ccc(OC2CCN(Cc3nc(CC4CC4)no3)CC2)cc1 | 2.6 | -4.1 | i | 5.0 | x | x
O=C1CCC(C(=O)OCc2nnc(-c3ccc(Br)cc3)o2)=NN1 | -1.6 | -0.4 | i | 4.1 | x | x
CCn1nc(NC(C)=O)c2cc3ccc(C)cc3nc21 | -1.8 | 2.8 | i | 7.6 | x | x
O=C(/C=C/c1cccs1)Nc1scc(-c2ccccc2)c1C(=O)O | 21.8* | 14.1* | i | x | 2.4 | 1.8
N#Cc1ccc(CSc2nnc(NC(=O)C3CCCO3)s2)cc1 (centres undefined) | 24.5* | 16.7* | i | 4.6 | 6.6 | 1.8
O=c1oc(-c2ccccc2)nc2sc3c(c12)CCC3 | 45.7* | 18.4* | x | 4.3 | 25.9* | 15.1*
O=C1c2cccc(NCCNCCO)c2C(=O)c2cccc(NCCNCCO)c21 | 93.4* | 107.0* | i | x | 92.7* | 107.6*
Cc1ccc(NC(=O)CN(C)c2ccc(S(=O)(=O)N3CCCC3)cn2)cc1 | 1.9 | -0.8 | i | 0.1 | x | x
C#CCOCCOCCOCCNc1nc(N2CCN(C(=O)Cn3cc(CCCN=C(N)N)nn3)CC2)nc(N2CCN(C(=O)[C@H](CCCCN)n3cc(CCC(=O)O)nn3)CC2)n1 | 10.4 | -1.4 | i | -4.4 | x | x
O=C1c2ccc(Oc3ccc4c(c3)C(=O)N(CCCCO)C4=O)cc2C(=O)N1CCCCO | 1.6 | -5.8 | i | 4.0 | x | x
